The list is not random: actives were taken first. Their share in the collection is about 7.3%.
HCMV inh: qHTS Assay for inhibitors of the human cytomegalovirus (HCMV); 410,000 compounds, 4.5% hits; AID 1259415, 2018; HFF cells, HCMV-luciferase reporter, 72 h; active compounds read low; activity change, negative = inhibition, % at 57.5 µM; in the data active = activity change below about -60%; inconclusive = no clear call, values can overlap the other calls; inactive = above about -39%
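Two-dose cell screen: HFF monolayers treated with compounds and infected with luciferase-expressing HCMV at 1 PFU/cell, 72 h at 37C, then lysed for luciferase measurement.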
FMDV inh: High Throughput Screening for Foot and Mouth Disease Virus Antivirals | FMDV antiviral cell-based qHTS | AID 1159524, 2015 | 410,000 compounds, 1.2% hits | Potency, µM (doses to about 57.9 µM), most hits filed as inhibitors; calls by dose curve; tested in HEK293T cells; also: read-out not given here; nearly all actives have a fitted effect of over 45% in size
HCV inh: qHTS Assay for Inhibitors of Hepatitis C Virus (HCV). Huh7.5.1 HCVcc-Cre infection, luciferase reporter, 44 h. Potency, µM (top dose mostly 41.8 µM), actives largely listed as inhibitors. 340,000 compounds, 3.4% hits. AID 651820, 2012
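Cells seeded at 1,000/well and cultured 4 h, then compounds added followed by HCVcc-Cre virus (~0.5 moi). After 44 h further culture, luciferase substrate was added, plates held 15 min at room temperature, and luminescence read for 15 sec.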
AmpC detergent: qHTS Inhibitors of AmpC Beta-Lactamase (assay with detergent) | AID 485294, 2010 | P00811 | Potency, µM (top dose mostly 114 µM), hits mostly inhibitors | AmpC hydrolysis of nitrocefin, absorbance 480 nm, 0.01% Triton | 370,000 compounds, 0.041% hits; also: nearly all actives have a fitted effect of over 25% in size
Target sequence (P00811 whole entry, looked up): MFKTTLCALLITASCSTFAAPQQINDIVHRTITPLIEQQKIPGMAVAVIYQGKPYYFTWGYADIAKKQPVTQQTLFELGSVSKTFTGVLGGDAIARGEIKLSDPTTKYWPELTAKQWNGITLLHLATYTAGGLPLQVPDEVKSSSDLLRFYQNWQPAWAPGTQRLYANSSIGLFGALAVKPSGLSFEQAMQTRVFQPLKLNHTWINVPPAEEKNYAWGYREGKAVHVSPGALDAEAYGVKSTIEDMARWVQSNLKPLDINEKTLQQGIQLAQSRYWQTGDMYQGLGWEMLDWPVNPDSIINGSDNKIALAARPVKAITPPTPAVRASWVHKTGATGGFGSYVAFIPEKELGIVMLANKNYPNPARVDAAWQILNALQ
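20 mM phosphate pH 7.0 + 0.01% (detergent screen) or 0.0001% Triton X-100; 5.3 nM AmpC reagent; cpd preinc 15 min RT; nitrocefin (800 uM stock) to start; A480 q20 s × 4 min; Activity was normalised to no-enzyme and no-compound control wells.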
AmpC no deterg: qHTS Inhibitors of AmpC Beta-Lactamase (assay without detergent). AmpC nitrocefin hydrolysis, absorbance 480 nm, 0.0001% Triton. 330,000 compounds, 0.52% hits. Potency, µM (series often up to 57.1 µM), hits mostly inhibitors; also: nearly all actives have a fitted effect of over 20% in size
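AmpC (5.3 nM in the dispensed reagent) in 20 mM phosphate pH 7.0 with 0.01% (detergent screen) or 0.0001% Triton X-100 was preincubated with compounds for 15 min at room temperature. Nitrocefin was then added from an 800 uM solution, and hydrolysis was followed at 480 nm.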
A number is an active result; - = inactive; ? = inconclusive; . = no result given; [ ] = dose if it differs, or a comment. Unless noted, calls follow the shape of the dose curve; as a rule, active = well fitted curve in the direction sought with a large enough effect; inconclusive = small, poorly fitted or top-dose-only effect, or another doubt; inactive = no such curve, though single readings can be large; an effect the other way counts as inactive or inconclusive.

SMILES | HCMV inh | FMDV inh | HCV inh | AmpC detergent | AmpC no deterg
COc1ccc(/C=N/NC(=O)CCn2c3ccccc3c3ccccc32)cc1O | - | . | 6.31µM | - | -
O=C(CSc1ncnc2sccc12)Nc1ccc(S(=O)(=O)N2CCOCC2)cc1 | - | ? | - | ? | -
CCOC(=O)C(=Cc1ccc(Br)cc1)C(=O)OCC | -100 | 22µM | ? | - | -
COc1ccc(S(=O)(=O)n2nc(C)c(S(=O)(=O)N3CCOCC3)c2C)cc1OC | . | . | . | - | -
Cc1ccc2[nH]c(C(=O)N/N=C/c3ccccc3O)c(C)c2c1 | -99.5 | - | 3.55µM | - | -
CC1(C)Cc2ccccc2C2=NNC(=O)C2=N1 | -102 | ? | ? | - | -
Fc1cccc(/C=N/Nc2nncc3ccccc23)c1 | - | - | - | - | -
COc1cc(NC(=O)Cn2nnc(-c3ccccc3N)n2)cc(OC)c1 | - | . | ? | - | 20µM
Cc1ccc(C(=O)NC(C(=O)OCc2cn3cc(Cl)ccc3n2)C(C)C)cc1 (stereo unspecified) | ? | - | - | - | -
COc1ccc(NC(=O)Cn2nnc(-c3ccccc3N)n2)cc1OC | - | . | ? | - | -
C/C=C/C=[N+](\[O-])C(C)/C(=N/O)c1ccc(F)cc1 (stereo unspecified) | -75 | - | - | - | -
Cc1ccc(S(=O)(=O)n2nccc2-c2c(-c3ccc(Cl)cc3)noc2C)cc1 | -95.9 | - | 14.1µM | - | -
COc1ccc(OC)c(CN2CCN(C(=O)CNC(=O)c3ccccc3F)CC2)c1 | - | - | - | . | -
O=C(CSc1nnnn1C1CCCCC1)Nc1cccc(NC(=O)c2ccco2)c1 | - | - | ? | ? | -
CCOc1ccc(NC(=O)c2cc3cc4ccc(C)cc4nc3o2)cc1 | - | - | . | - | -
COC(=O)C(C)N1C(=O)S/C(=C/c2cc(C)n(C(C)C)c2C)C1=O (stereo unspecified) | - | - | 10µM | - | -
Cc1ccc(/C=N/Nc2ccnc3cc(Cl)ccc23)c(C)c1 | -76 | 40µM | 10µM | - | -
COC(CN(C)C(=O)c1ccc2c(c1)NC(=O)c1ccccc1S2)OC | - | - | - | - | -
O=C(O)CC1Oc2ccc(Cl)cc2NC1=O (stereo unspecified) | - | - | - | ? | 11µM
COc1ccc2c(=O)c(OC)c(-c3ccccc3)oc2c1 | . | - | . | . | .
C[C@@H](CN1CCC[C@H]1CN1C(N)=NC[C@@H]1Cc1ccccc1)N1C[C@@H](Cc2ccccc2)N(CCc2ccc(Cl)c(Cl)c2)C1=N | . | - | - | . | -
Cn1c(-c2ccc(-c3ccccc3)cc2)c[nH]c1=S | ? | - | 5µM | - | -
CCCCNC(=O)c1ccc2nc(CC)c(N(C)Cc3cccs3)n2c1 | - | - | . | . | .
CSc1ncc(Cl)c(C(=O)Nc2nnc(SC)s2)n1 | - | - | - | - | -
CC(C)n1ncc2c(C(=O)Nc3ccc(S(C)(=O)=O)cc3)cc(C3CC3)nc21 | - | - | 5.6µM | - | -
SMILES | HCMV inh | FMDV inh | HCV inh | AmpC detergent | AmpC no deterg
Cc1ccnc(NS(=O)(=O)c2ccc(NC(=O)c3ccc([N+](=O)[O-])s3)cc2)n1 | -96 | - | - | - | ?
CCOC(=O)c1ccc(NC(=O)CSc2cn(CC(=O)N3CCCC3)c3ccccc23)cc1 | - | - | . | - | .
O=C(Nc1ccccc1)N1CC(=O)N2[C@@H](CO)[C@H](c3ccc(Br)cc3)[C@@H]2C1 | - | . | . | . | .
Cc1cccc(-c2nn(-c3ccccc3)cc2C(=O)N2CCN(C3CCS(=O)(=O)C3)CC2)c1 (stereo unspecified) | - | - | - | - | -
O=C(COC(=O)c1cc([N+](=O)[O-])ccc1Cl)NC1CCCC1 | - | - | - | - | -
O=c1cc(N2CCOCC2)c2ccccc2o1 | - | . | - | - | -
COc1ccccc1N1CCN(C(=O)c2cccc(S(=O)(=O)N3c4ccccc4CC3C)c2)CC1 (stereo unspecified) | - | - | 10µM | . | .
CC1(C)Oc2ccc3ccc(=O)oc3c2/C(=C/NNC(N)=O)C1=O | -95 | - | - | - | -
Cc1cc(C)c(NC(=O)Cn2nnc(C(=O)Nc3ccc(F)cc3F)c2N)c(C)c1 | - | - | - | - | -
COC(=O)c1ccc(-c2csc(NC(=O)c3c(C)noc3C)n2)cc1 | - | - | ? | - | -
CN(C(=O)c1cccc(NC(=O)Cc2ccc(NC(=O)C3CCCN(C(=O)C4CCCC4)C3)cc2)c1)C1CCCCC1 (stereo unspecified) | - | ? | ? | . | .
C=CCOc1ccc(/C=C/C(=O)OCC(=O)NCc2cccs2)cc1 | - | - | -[8.37 µM] | ? | ?
N#CC(C#N)=Cc1ccccc1OCc1ccccc1 | . | . | . | - | -
Cn1nnnc1Sc1ncnc2scc(Br)c12 | -97.4 | 22.4µM | . | . | -
O=C1C(=O)c2ccc(-c3ccccc3)cc2-c2ccccc21 | -99 | 14µM | 4.5µM | - | -
CC1CCN(c2nc(-c3ccccc3O)nc3ccccc23)CC1 | - | - | ? | - | -
COc1ccc(S(=O)(=O)c2cnc3ccc(Cl)cc3c2N2CCCCC2C)cc1 (stereo unspecified) | - | - | . | - | .
O=C(O)c1ccccc1C(=O)N1CC=C(c2ccccc2)CC1 | - | - | ? | - | -
Cc1ccc(Nc2nnc(SCC(=O)Nc3cccc(S(=O)(=O)N4CCCCC4)c3)s2)cc1 | ? | - | ? | - | -
CSc1ccc(COC(=O)c2cc([N+](=O)[O-])ccc2N2CCOCC2)cc1 | -83 | - | ? | - | -
COc1ccccc1C(=O)N(CCC1CCCN1C)c1nc2ccccc2s1 (stereo unspecified) | -77.2 | ? | - | - | -
COc1ccc(NC(=O)CSc2nc(=O)n(CCN3CCOCC3)c3c2CCCC3)c(OC)c1 | - | - | - | ? | -
COc1ccc(C=NNC(=O)CCCC(=O)NN=Cc2ccc(OC)c(O)c2)cc1O | -68.8 | - | - | . | .
O=C1C=CN(S(=O)(=O)c2ccc(Cl)cc2)C(c2cccs2)C1 (stereo unspecified) | - | . | . | . | .
COc1cccc(NC(=O)Nc2ccncc2)c1 | - | - | - | - | -
CCCSc1nc(-c2ccccc2)cc(C(F)(F)F)c1C#N | ? | - | ? | - | -
O=C(OC1CCN(CCCl)CC1)C(c1ccccc1)c1ccccc1 | ? | 15.8µM | 31.6µM | ? | -
Cc1cc(C)c(S(=O)(=O)NCc2ccncc2)c(C)c1 | -83.7 | - | ? | - | -
O=C(Nc1ccc(Cl)cc1F)c1cc(S(=O)(=O)NCc2ccc3c(c2)OCO3)ccc1F | - | - | . | - | .
Cc1ccc(N2CCN(C(=O)C3CCC(=O)N(Cc4ccc(Cl)cc4)C3)CC2)c(C)c1 (stereo unspecified) | ? | ? | 11µM | - | -

Assay outcomes from PubChem.
